Source: PubChem (several laboratories)
A selection: hits, their analogues and other compounds. The true share with any hit is near 1.2%.
SRC1 inh: SRC1 coactivator transcriptional activity inhibitors, primary screen, cell-based, luminescence; HEK293 GAL4-SRC1 luciferase reporter; AID 588354, 2011; actives 0.12% (n = 360,000); Nuclear receptor coactivator 1 (Homo sapiens), Q15788; inhibition, % at 3.6 µM;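 active means inhibition above the campaign mean plus 3 SD, with each screening campaign given its own cutoff, cut at about 60% in these data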;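 further: 0% = DMSO treated cells and 100% = gossypol at 36 µM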
NCOA3 inh: SRC3 coactivator transcriptional activity inhibitors, primary screen, cell-based, luminescence; Nuclear receptor coactivator 3 (Homo sapiens), Q9Y6Q9; HEK293 GAL4-SRC3 luciferase reporter; inhibition, % at 3.6 µM; actives 0.17% (n = 360,000); AID 588352, 2011;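 active means inhibition above a per-campaign cutoff, the mean of all compounds plus 3 SD, cut at about 60% in these data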;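 further: 0% = DMSO-treated cells and 100% = gossypol-treated cells at 36 µM; higher means less SRC3-driven luciferase light from the GAL4 reporter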
Efflux pump inh: inhibitors of Candida efflux pumps in yeast, primary screen, S. cerevisiae, Nile Red, multiplex | S. cerevisiae Candida pump triplex | actives 0.44% (n = 330,000) | inhibition, % at 10 µM;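 active means plate passing quality check with inhibition over a set limit, or well fluorescence over plate mean plus 4 SD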;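 further: Nile Red retained in pooled yeast measured as flow cytometry median fluorescence; 0% = buffer negative control and 100% = Enniatin B positive control; higher means more Nile Red kept so more efflux inhibition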
NCOA2 inhibitor: inhibition of GAL4-SRC2 driven luciferase reporter, primary screen, SRC2 inhibitor project, cell-based, luminescence. Nuclear receptor coactivator 2 (Homo sapiens), Q15596. HEK293 GAL4-SRC2 luciferase reporter. inhibition, % at 9 µM. actives 0.17% (n = 370,000). AID 651957, 2012;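 active means inhibition above the mean inhibition of all tested compounds plus 3 SD, set per campaign, cut at about 52% in these data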;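 further: 0% = DMSO treated cells and 100% = cells given Gossypol at 36 µM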
LRH-1 inv ag: LRH-1 (NR5A2) inverse agonists, primary screen, cell-based, luminescence, HEK293T, StAR-luciferase reporter | Nuclear receptor subfamily 5 group A member 2 (Homo sapiens), O00482 | LRH-1 transfected, 24 h | inhibition, % at 3.6 µM | actives 0.13% (n = 360,000);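 active means inhibition above the mean inhibition of all tested compounds plus 3 SD, cut at about 73% in these data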;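 further: 0% = DMSO wells and 100% = reporter-only cells lacking LRH-1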
COUP-TFII inh: NR2F2 transcriptional activity inhibitors, primary screen, cell-based, luciferase reporter, HEK293T, luminescence | HEK293T NGFI-A luciferase reporter | actives 0.7% (n = 370,000) | inhibition, % at 8.6 µM | COUP transcription factor 2 (Homo sapiens), P24468;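 active means inhibition above a per-plate cutoff, mean inhibition of test wells between control levels plus 3 SD, cut at about 38% in these data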;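 further: cells cotransfected with COUP-TFII expression vector driving the NGFI-A reporter; 0% = median of COUP-TF2 test wells and 100% = reporter-only cells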
VP16 Luc counter: Gal4-VP16 luciferase reporter inhibitors, counter-screen for COUP-TFII antagonist project, cell-based, luminescence, HEK293; AID 687007, 2013; actives 25% (n = 2,500); shares compounds with COUP-TFII inh; inhibition, % at 8.5 µM; in the data active means inhibition above about 13%
COUP-TFII conf: NR2F2 transcriptional activity inhibitors, confirmation, cell-based, luciferase reporter, HEK293, triplicate; shares compounds with COUP-TFII inh; HEK293 NGFI-A luciferase reporter, luminescence; inhibition, % at 8.5 µM; actives 45% (n = 2,500);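 active means mean inhibition over three repeats above a set limit taken from the earlier primary screen, cut at about 38% in these data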;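 further: 100% = cells given the luciferase reporter alone without the COUP-TF2 vector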
Starred values were filed as active, the others as inactive; x = not tested or not shown.

SMILES | SRC1 inh | NCOA3 inh | Efflux pump inh | NCOA2 inhibitor | LRH-1 inv ag | COUP-TFII inh | VP16 Luc counter | COUP-TFII conf
CSc1cccc(NC(=O)c2ccc(CN3CCc4ccccc4C3)cc2)c1 | 4.0 | 20.5 | 0.0 | 20.0 | 8.9 | 36.1 | x | x
COc1cccc(N(C(=O)c2snc(C(N)=O)c2N)C(C(=O)NCC2CCCO2)c2cccs2)c1 (centres undefined) | 0.6 | -1.6 | -0.1 | -16.3 | -10.1 | 13.4 | x | x
C[n+]1ccccc1/C=C/c1ccc(F)c(F)c1 | 9.4 | 1.4 | -0.1 | 11.1 | 4.8 | 3.4 | x | x
CCOC(=O)N1CCc2c(sc(NC(=O)CN3CCN(C)CC3)c2C(=O)Nc2ccccc2)C1 | -3.8 | 20.2 | -0.1 | -1.2 | 4.9 | 4.7 | x | x
CC(C)NC(=O)CSc1nc2sccc2c(=O)n1-c1ccccc1 | 17.1 | -23.5 | 0.2 | 3.1 | 3.3 | 16.0 | x | x
CC(=O)Nc1cccc(-c2csc(N)n2)c1 | -21.8 | 6.4 | 0.2 | -5.7 | -5.3 | -22.8 | x | x
CC1=CC(=O)C=C(C)C1=NOS(=O)(=O)c1ccccc1 | -5.8 | -7.7 | x | -9.9 | 22.3 | -10.6 | x | x
COc1cccc(COc2cc3ccccc3nc2C)c1 | 3.2 | -2.6 | 0.1 | -8.5 | 27.8 | 58.6* | -62.5 | 41.1*
COc1ccc(/C=C2\SC(=O)N(CCCC(=O)Nc3cc(Cl)ccc3C(=O)O)C2=O)cc1 | 77.8* | 83.3* | 0.2 | 92.1* | 81.6* | 100.6* | 88.8* | 101.1*
Cc1ccc(S(=O)(=O)c2cccc(S(=O)(=O)N3CCCC3)c2)cc1S(=O)(=O)N1CCCC1 | 15.9 | 12.7 | 0.0 | 28.5 | 4.1 | 61.2* | 10.7 | 24.1
COc1ccc(NC(=O)c2ccc(CN3CCc4ccccc4C3)cc2)c(OC)c1 | 18.0 | 8.5 | 0.0 | -20.5 | 38.5 | 17.9 | x | x
O=C1N(c2ccccc2)CC2C(c3ccccc3)C(c3ccccc3)N3CCCC123 (centres undefined) | x | x | x | 25.5 | x | 15.2 | x | x
O=C(Nc1nonc1NC(=O)c1cccs1)c1cccs1 | 29.8 | 29.7 | -0.1 | 13.6 | 49.0 | 49.3* | 3.6 | 34.2
CCc1nc(C)cn1S(=O)(=O)c1cc(C)c(OC)c(C)c1C | -2.9 | 14.3 | -0.1 | 23.7 | -5.0 | 48.9* | 7.4 | 39.8*
CCOc1ccccc1C(=O)Nc1cc2c(cc1N1CCCC1)n(CC)c(=O)n2CC | 24.1 | 31.7 | -0.1 | -3.3 | 46.6 | 40.7* | -3.4 | 22.4
CCN(C[C@H]1N[C@@](Cc2ccccc2)(C(=O)OC)[C@H]2C(=O)N(C)C(=O)[C@@H]12)S(=O)(=O)c1ccc(OC(F)(F)F)cc1 | -23.0 | 0.8 | 0.6 | 15.6 | -0.8 | 10.1 | x | x
O=c1[nH]c2cc3c(cc2cc1CN(Cc1ccccc1)Cc1nnnn1Cc1ccco1)OCCO3 | -23.3 | 0.5 | x | -4.6 | 6.8 | -9.0 | x | x
Cc1ccc(Oc2cc([N+](=O)[O-])cc3c2C(=O)Nc2ccccc2O3)cc1 | 1.9 | 26.1 | -0.1 | 2.5 | 23.5 | 38.0* | -9.2 | 12.0
CCc1cc(-c2nnn(CCC3COCCO3)c2CC)ccc1-c1cn(Cc2ccccc2)nn1 (centres undefined) | 8.6 | -2.2 | x | 25.8 | 31.1 | 66.2* | -19.5 | 34.0
CC1=CC2C(C(O)CC3(C)C2CC(C)C32OCOC23COCO3)C2(C)C/C(=C\O)C(=O)C=C12 (centres undefined) | -20.2 | -20.6 | x | -48.1 | -11.4 | 51.7* | 21.5* | 42.3*
CC1(C(=O)Nc2ccc3[nH]ncc3c2)CCN1C(=O)Cc1ccc(-c2ccccc2)cc1 (centres undefined) | 1.9 | -11.2 | x | 24.8 | -6.8 | 46.8* | 1.6 | 22.0
CC[n+]1c(/C=C2\Sc3ccccc3N2C)ccc2cccc(C)c21 | 29.4 | 55.1 | x | -55.8 | 83.6* | 79.5* | 13.5* | 78.1*
Clc1nc(-c2ccccn2)nc2scc(-c3ccccc3)c12 | -107.5 | -63.4 | 0.1 | -27.7 | -112.2 | -54.1 | x | x
Cc1ccc(Cl)cc1N(CC(=O)N1CCOCC1)S(C)(=O)=O | -6.0 | -10.3 | -0.1 | -0.3 | 7.0 | -12.0 | x | x
CCCCCCN1Cc2ccccc2C1 | -11.4 | -11.3 | -0.3 | -28.0 | -21.0 | -14.5 | x | x
SMILES | SRC1 inh | NCOA3 inh | Efflux pump inh | NCOA2 inhibitor | LRH-1 inv ag | COUP-TFII inh | VP16 Luc counter | COUP-TFII conf
Clc1ccc(-c2nnc(CSc3nnc(-c4cccs4)n3Cc3ccccc3)o2)cc1 | 27.2 | 21.4 | 0.2 | 25.0 | 41.1 | 50.7* | 8.1 | 47.1*
COc1ccccc1NC(=O)Cn1c(C)cc(=O)c2cccc(OC)c21 | 32.6 | 22.7 | 0.1 | 31.4 | 25.7 | 50.8* | 7.7 | 41.8*
Cc1ccccc1CS(=O)(=O)Cc1ccc(C(=O)Nc2ccc(F)cc2)o1 | x | x | x | 18.1 | x | 52.9* | 3.1 | 21.6
CC(C)c1ccc(/C=N/Nc2ccc(C(=O)O)cc2)cc1 | 35.6 | 36.2 | -0.1 | 0.7 | -97.2 | 51.8* | -118.6 | 37.4*
CC(C)(C)c1ccc(C(=O)C2CCCN(C(=O)CCn3cncn3)C2)cc1 (centres undefined) | -10.8 | -15.3 | -0.4 | 2.8 | 5.2 | 10.7 | x | x
O=C(Nc1ccccc1)c1cc(C2CCCN(C(=O)C3CC3)C2)on1 (centres undefined) | 12.8 | 12.0 | x | -52.4 | -0.1 | 15.8 | x | x
CN(C)S(=O)(=O)N1CCC(Oc2cccc(C(=O)NC3CCCCC3)c2)CC1 | 34.3 | 15.0 | -0.1 | 35.9 | 18.1 | 56.8* | -3.7 | 40.5*
Cc1sc(NC(=O)CCCC(=O)O)c(C(N)=O)c1-c1ccccc1 | -3.6 | 4.7 | -0.1 | 74.9* | -19.3 | 59.9* | 46.7* | 30.0
CC(C)C(=O)OCCN=C1NS(=O)(=O)c2ccccc21 | 6.7 | -6.5 | -0.1 | -4.2 | 14.9 | -1.6 | x | x
Cc1ccc(S(=O)(=O)C(NC(=O)c2ccccc2)=C(Cl)Cl)cc1 | -1.4 | -0.7 | 0.5 | 51.9 | 2.6 | 17.0 | x | x
